HT1080-NT tox – kills 2HG-producing HT-1080-NT fibrosarcoma cells | 1.6% of 360,000 active | AID 686970 | Potency, µM (doses to about 46.1 µM), inactives show at the highest dose activity, negative = less viability, most hits filed as cytotoxic | HT-1080-NT fibrosarcoma viability, CellTiter-Glo ATP luminescence, 48 h;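 further: NT is the 2HG producing partner of a matched IDH1 knockdown line; 0% = DMSO-treated cells and -100% = media-only wells without cells; nearly all actives have a fitted effect of over 55% in size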
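Compounds were tested in concentration-response format on HT-1080-NT cells for 48 hours at 37 degrees C. Cell viability came from CellTiter-Glo luminescence; curves were classified by r2, response magnitude and activity.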
HT1080 IDH1KD tx – kills HT-1080 cells with IDH1 knockdown; HT-1080 IDH1 knockdown viability, ATP luminescence, 48 h; Potency, µM (top dose mostly 46.1 µM), without a hit: at the highest dose activity, negative = toxicity, most hits filed as cytotoxic; 2% of 360,000 active;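 further: 0% = DMSO wells and -100% = cell-free medium wells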
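Using the IDH1-knockdown HT-1080 line run in the same batch and compound series as the NT line, viability after 48 h at 37 °C was determined by CellTiter-Glo luminescence and expressed as % activity.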
KB-3-1 tox – kills parental KB-3-1 adenocarcinoma cells; KB-3-1 viability, CellTiter-Glo ATP luminescence, 72 h; Potency, µM (highest dose often 46.1 µM), hits mostly cytotoxic; 1.4% of 400,000 active; AID 1347075; further: on the % scale 0 is the no-effect control and ±100 the full control effect; nearly all actives have a fitted effect of over 60% in size
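Parental KB-3-1 viability, qHTS format: 72 h compound exposure, 37 °C; CellTiter-Glo; media-only wells and DMSO plates as controls; concentration-effect fits on corrected data.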
KB-V1 MDR tox – KB-V1 MDR subline cytotoxicity. KB-V1 MDR cells viability, CellTiter-Glo, 72 h. Potency, µM (series often up to 46.1 µM), most hits filed as cytotoxic. 3.4% of 400,000 active. AID 1347076; further: on the % scale 0 is the no-effect control and ±100 the full control effect; nearly all actives have a fitted effect of over 60% in size
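Readout: CellTiter-Glo luminescence, 10 min after addition. Cells: KB-V1 MDR subline, 72 h at 37 degrees C with compound. Analysis: corrected, normalized data fitted to concentration-effect curves.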
ATXN2 expr inh – reduces ATXN2 reporter expression in HEK-293 cells. 0.72% of 360,000 active. HEK-293 ATXN2-luciferase reporter, luminescence, 24 h. AID 1745845. Potency, µM (top dose mostly 57 µM), for inactives: at the top dose activity change, negative = inhibition, actives largely listed as inhibitors; further: on the % scale 0 is the no-effect control and ±100 the full control effect; nearly all actives have a fitted effect of over 55% in size
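ATXN2-luciferase reporter cells (luciferase flanked by upstream and downstream ATXN2 gene portions) were treated 24 h at 37 °C with compounds at up to 57 uM. SteadyGlo luminescence gave expression; GF-AFC fluorescence gave viability.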
ATXN viability – cell viability loss in ATXN counter-screen; S2 cells (HEK-293 line with an ATXN2-luciferase reporter) viability, CellTiter-Fluor protease fluorescence, 24 h; Potency, µM (doses to about 56.7 µM), most hits filed as cytotoxic; 0.49% of 400,000 active; AID 651635; further: nearly all actives have a fitted effect of over 40% in size
Active calls of the source: *; i = inactive; ? = inconclusive; . = no result shown; ! = a repeat was not active. An excerpt weighted towards active compounds, which were near 6.2% of everything screened. The call rests on the fitted dose curve; in most records, active means well fitted curve in the direction sought with a large enough effect; inconclusive means small, poorly fitted or top-dose-only effect, or another doubt; inactive means no such curve, though single readings can be large; an effect the other way counts as inactive or inconclusive. Potency means the concentration at half of the fitted maximal effect.

SMILES	HT1080-NT tox	HT1080 IDH1KD tx	KB-3-1 tox	KB-V1 MDR tox	ATXN2 expr inh	ATXN viability
CCc1cc(C(=O)N2CCc3c([nH]c4ccccc34)C2c2ccc(OC)cc2F)no1 (stereo unspecified)	?	-30%	5.8µM*	?	48%	i
Nc1ccc2c(c1)C(=O)C(=O)c1ccccc1-2	4.6µM*	?	2.9µM*	4.6µM*	4.5µM*	6.3µM*
O=C(c1nn(Cc2ccccc2)c(=O)c2ccccc12)N1CCN(c2ccccn2)CC1	-11%	-12%	i	2.3µM*	-12%	i
O=C(Nc1ccccn1)C1CCN(S(=O)(=O)c2ccc3c(c2)OCCCO3)CC1	-7%	-4%	i	i	3%	i
COc1cccc(-c2nc(C(N)=O)c3[nH]c(=O)n(-c4cccc(Cl)c4)c3n2)c1OC	-1%	-3%	i	i	-1%	i
O=C(NCc1ccc(F)cc1)c1ccc(S(=O)(=O)Nc2cccc(C(F)(F)F)c2)cc1	-15%	-9%	?	15µM*	4%	i
Cc1cccc2c(/C=C/c3ccc(N(C)C)cc3)ccnc12	.	.	i	i	.	.
CC(=O)c1c(C(C)=O)c(C)n(-c2ccc(C)c(NC(=O)c3ccccc3Cl)c2)c1C	0%	-22%	i	3.7µM*	-2%	i
O=C(CN1CCC(NC(=O)c2ccc(F)cc2)CC1)NCc1ccccc1F	3%	10%	i	12µM*	11%	i
CN(CCO)C(=O)c1cn(C2CCN(Cc3c(F)cccc3Cl)CC2)nn1	.	.	.	.	.	i
Cc1noc(C)c1-c1ccc(C(=O)NC2CCCCC2)c2occc12	8%	-16%	i	i	25%	i
COc1ccc(SC[C@H](C)CN2CC[C@H](NC(=O)OCc3ccccc3)CCC2=O)cc1	-1%	-15%	15µM*!	12µM*!	-25%	i
Clc1ccc(-c2nc(NCCCN3CCOCC3)c3ccccc3n2)cc1	23µM*	?	i	?	?	i
N#C/C(=C(/O)COC(=O)CSc1ccc2ccccc2c1)c1nc2ccccc2[nH]1	-1%	6%	?	i	?	20µM*
NC(N)=Nc1nc(-c2ccccc2)c2ccccc2n1	-29%	18µM*	?	i	?	.
O=[N+]([O-])c1ccc(S(=O)(=O)N2CCN(Cc3c[nH]c4ccccc34)CC2)cc1	-20%	5%	i	21µM*	-3%	i
CC(=O)Nc1c(Cl)cc2c(c1Cl)Cc1cc(C#N)ccc1-2	-9%	-14%	1.2µM*	0.92µM*	10%	i
CC1(C(=O)NCc2ccccc2)Cc2c(-c3cccc(C(F)(F)F)c3)ccnc2O1 (stereo unspecified)	?	3.7µM*	16µM*	6.5µM*	-12%	i
Cc1cnc(-n2ncc(C(=O)N(C)C3CCOC3)c2-c2cccs2)nc1-c1ccc(F)cc1 (stereo unspecified)	.	.	.	.	.	i
CC12C=CC(=O)C=C1CCC1C2C(O)CC2(C)C1CCC2(O)C(=O)CO (stereo unspecified)	?	16%	i	i	6%	i
Cc1cccc(C)c1NC(=O)Cn1cc(S(=O)(=O)Cc2ccc(F)cc2)c2ccccc21	.	.	i	i	.	.
COc1ccc(-c2nnc(NC(=O)c3ccc(F)cc3)o2)cc1	-7%	?	i	i	-15%	20µM*
CCOc1ccccc1CNCc1ccc(C(=O)O)cc1	10%	6%	i	i	-1%	?
CS(=O)(=O)c1ccc2nc(NC(=O)CCS(=O)(=O)c3ccccc3)sc2c1	-26%	21µM*	i	i	?	32µM*
C[C@@H](C(=O)NC1CCN(Cc2ccccc2)CC1)N1C(=O)N2CCc3c([nH]c4ccccc34)[C@@]2(C)C1=O	-2%	1%	i	i	-26%	i
SMILES	HT1080-NT tox	HT1080 IDH1KD tx	KB-3-1 tox	KB-V1 MDR tox	ATXN2 expr inh	ATXN viability
COc1cccc(C(O)c2ncc(-c3ccc(C(F)(F)F)cc3)[nH]2)c1 (stereo unspecified)	-14%	-18%	i	i	7%	i
Cc1cc(C)cc(NC(=O)CCn2c(=O)c3cccn3c3ccccc32)c1	-18%	?	9.2µM*	?	.	i
CCOc1ccc(-c2csc(/C(C#N)=C\c3ccc(O)c([N+](=O)[O-])c3)n2)cc1	15µM*	?	21µM*	5.2µM*	?	.
COc1ccc(CN2C(=O)c3cccnc3C2Nc2ccc(OC)c(Cl)c2)cc1 (stereo unspecified)	7%	-2%	i	15µM*	4%	i
Cc1ccc(C(=O)N/N=C/c2ccc(-c3cccc(C(F)(F)F)c3)o2)cn1	?	2.1µM*	6.5µM*	8.2µM*	-27%	i
O=C(Nc1ccc(Cl)c(Cl)c1)c1ccc(Cn2cc(Cl)cn2)cc1	?	?	?	i	.	?
CCC1Oc2ccc(C)cc2N(CC(=O)N(Cc2ccc3c(c2)OCO3)CC2CCCO2)C1=O (stereo unspecified)	-1%	-9%	i	6.5µM*	3%	i
c1ccc(-c2onc(-c3ccco3)c2-c2ccc3[nH]ccc3c2)cc1	-17%	-15%	?	23µM*!	-11%	i
O=C(NCc1ccco1)c1cccc(NC(=O)c2ccco2)c1	?	-16%	7.3µM*	i	-10%	i
O=C(NC(c1ccccc1)c1ccc2ccccc2n1)C1CCN(Cc2cccc(C(F)(F)F)c2)CC1 (stereo unspecified)	?	15µM*	?	?	?	?
Cc1cccc(N2CCN(S(=O)(=O)c3ccc(F)c(C(=O)Nc4ccc(C(C)C)cc4)c3)CC2)c1C	.	.	i	i	1%	?
COc1ccc(OC)c(C(=O)c2ccc(C(=O)c3cc(OC)ccc3OC)cc2)c1	-4%	0%	i	i	?	i
Cc1cc(C(=O)N/N=C/c2c(C)nn(-c3ccccc3)c2C)n[nH]1	-11%	-3%	i	i	17%	i
Cc1ccc(OCC(=O)NNC(=O)c2ccc(F)c(S(=O)(=O)N3CCOCC3)c2)cc1C	14%	5%	i	?	.	i
CCOC(=O)N1CCC(Nc2c(OCC)c(=O)c2=O)CC1	1%	4%	i	?	-3%	i
CCOC(=O)c1c(C)sc2c1N(C(=O)CN(CC)CC)c1cc(Cl)ccc1S2	?	?	?	i	32µM*	?
COc1ccccc1C(=O)O/N=C(\N)c1ccccn1	?	?	i	i	?	i
COc1ccc(-c2cn3nc(N4CCCC(C(=O)Nc5cccc(OC)c5)C4)sc3n2)cc1 (stereo unspecified)	.	.	i	i	-12%	i
CCN(CCNC(=O)C1CCN(S(=O)(=O)c2c(C)noc2C)CC1)c1ccccc1	-4%	-1%	i	i	-10%	i
CN1CCN(CC(O)COc2ccc(C34CC5CC(CC(C5)C3)C4)cc2)CC1 (stereo unspecified)	18µM*	15µM*	?	?	-8%	i
Cc1cc(/C=C2\SC(=S)NC2=O)c(C)n1-c1ccc(O)cc1	?	?	?	i	65%	?
